This assay has as its system RARb homodimer (NR concentration 270 nM). Nature of the assay: PBM binding z-score (relative to random genomic background probes); higher = stronger binding; sequences stand for … in GC…GCGATTGACAGCGTAGAATGAAGG
The method in brief: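 Binding z-scores take random background probes as their reference. They come from custom Agilent 4×180K protein-binding microarrays incubated 1 h with ligand-free nuclear receptor dimers, with antibodies against each partner (one per run) detecting binding. Scanned fluorescence was regression-normalized.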
TCATATAGGCAAACAGGTGAAAGTCCGTAAGTTA yielded a PBM binding z-score of 0.521. The value for TCTGCTAGGTCAGTAGGTCAGCTAACGAGCTGCC was 3.94. The sequence ATCTCTAGGTAACAAGTTCAGTGAGAGAGAGGAC came in with a PBM binding z-score of 1.86. TCGAGTAGGTTTGTCGGGGCATTCAGCCAACATA gave a PBM binding z-score of 0.429.

ATCTCTAGGTAAAAGTTCAGTCAATCCCGAGGAT had a PBM binding z-score of 2.54.

TCATATAGGTAAGTGCTAGGTGAAAGTCCGATCT displayed a PBM binding z-score of 0.823. ATATGTAGGTTATCGGGTCTTTCAGTTTGCGCAT registered a PBM binding z-score of 1.23.

In the case of GCTAGCAGGCCATTTGGGTCACTGAATGACGGGC, the PBM binding z-score came to 1.94. In the case of CAAACTAGGCCACGAAAGGTCAAAGTCGAATGAC, the PBM binding z-score is 4.95. The value for TCTTGAAGATCAATAGAGGTTAAGAAAGTGCGCT was 1.17; that for AGAAAGAGGTTATACGTAGATCAGGGAAGAAAGT was 1.42.

Sequence ATATGTAGGTTAAGGGTAATTCAGGTTGGTTCGC had a PBM binding z-score of 1.56. In turn, TAGCCTAGGTCATTCAGGGGCCAGTTTAGAAAGC registered a PBM binding z-score of 3.42. The sequence TCAGACAGGTGGAGGTAACTCAGGTACGCAGTCG registered a PBM binding z-score of 0.41. The value for GGAACGAGAGCATTCGAGTTGATAGCATGGCGAT was -1.06; that for ACTAGCAGACCAAGGGTCACTCAAGATTAGTCCG was 3.58; that for TCAGACAGGTGAAGGTACCTCAGGTACGCAGTCG was 0.421.

CGTCAAAGATCAACTAAGGTAACGTAAAGCACGC yielded a PBM binding z-score of 0.577. In the case of ATCTATAGGTAAGACTCAGTTCAGTGAAGAACGC, the PBM binding z-score came out at 0.556. Next, GCTGCTAGGTCAACAGATGGTCAGCTAAAGCTCG: 2.83; TAGCCCAGGTCATTCAGGGGCCAGTATAGAAAGC: 3.34; CGACCAAGGTCAAAGGTCAGTGAAGAGATGACGG: 5.51. Sequence CCGACTGGGGCAGAAGGTTACCATAAGCCAGCCC came in with a PBM binding z-score of 1.53. The value for ATCGAAAGGTCGAAGGTTAGTATACCCACCCGAA was 2.72; that for TCGCGGAGGACACGAAGGTCAGAGCTTTCCAGAG was 3.67; that for CGAACTGGGTCATTGACAGGACAGTGAATAGTAA was 2.17. The value for CCGACTGGGGCAATGGTTACCATACTCAGTACGA was -0.241; that for TCTTGTAGATCAAAGGTAAAGAAAGCCGAAGCCT was -0.121; that for TAGCCTAGGTCATTCCGGGGCCAGTATAGAAAGC was 3.12. On to TCATATAGGTAAATGCTAGTTGAAAGTCCGATCT, for which the PBM binding z-score is -0.114.

The sequence GCTTACGGGTCAAAGATTATAGCATGAATAGAAT displayed a PBM binding z-score of 2.21. CCTAGTAGGTCAGGAGGTCACACACCGGATATGA had a PBM binding z-score of 5.24. The value for TCATAGAGGTAAAGGTGAAAGTCGAACGATATGA was 1.69; that for ATCTCTAGGTAAAGTACAGTGAAAGATCGATAGA was 0.302; that for GGAACGAGGGCATTCGAGTTGGTAGCATGGCGAT was 0.543. The value for CTTCCAAGGTCAAGGTCAGTGAAAGAGACTCGAA was 5.12; that for GGAACGACGGCAAGTTGATAGCAGAGTTTGATGG was -0.7. The value for CTCGAAAGGTCGGTAGAGGTGAGTATACGGATAA was 2.52. For the sequence ACTAGAAGGCCAAGTTTGGGTCACTCAAACAAAG, the PBM binding z-score came to 2.88.

TGTCAAACTTCAAAGGTAACGTAAGTATCCACAC returned a PBM binding z-score of 0.582.

The values above are taken from the supplement of paper PMC6555819.
